Consider 68 compounds from ChEMBL document CHEMBL3988442, “University of Dundee, Small-Polar-MMV Screening Library” (2021).

Screen size: about 48,000 compounds; about 13,000 (27%) showed an effect of 50% or more. The list shows a part of the results.

The subject of the experiment is Wolbachia pipientis. Briefly: Anti-Wolbachia Cell-Based Screen. It is filed as functional. The arrangement: scale not given: in the data most compounds retested in dose-response had high values. The note with it: 5 µM.
`CN(Cc1cn2c(n1)CN(C(N)=O)CC2)Cc1ccco1`: the “Percent Effect” value is 9.855%. For `NC(=O)CN1CC2(CCC1=O)CCN(Cc1cc(F)cc(F)c1)CC2`, the “Percent Effect” value is 6.606%. For `O=C(NCCn1ccc(-c2ccccn2)n1)C1CCC1`, the “Percent Effect” value was 100.8%. For the compound `O=C(NCCCNCC1CNc2ccnn2C1)c1ccccc1` (stereo not drawn), the “Percent Effect” value was -22.14%. Take `COc1ccccc1C1CNC(=O)c2nc(-c3cnn(C)c3)[nH]c2C1` (stereo not drawn): the “Percent Effect” value is -3.18%. As for `NC(=O)c1nnn(-c2ccc(Cl)cc2)n1`, the “Percent Effect” value worked out at 106%. With `NS(=O)(=O)CCNC(=O)c1nnn(-c2ccc(F)cc2)c1C1CC1`, the “Percent Effect” value came to 1.057%. The value for `CN(Cc1cnn(C)c1)C(=O)NCc1csc(Br)c1` was 2.853%; that for `Cc1cc(NC(=O)NC(C)CN2CCN(c3ccccc3)CC2)on1` (stereo not drawn) was -17.45%; that for `CC(=O)N1CCCC1c1nnc2n1CCCCC2` (stereo not drawn) was 5.226%. As for `Cc1cc(C)n(-c2ccc(C(=O)NCC(CO)Cc3ccco3)cc2)n1` (stereo not drawn), the “Percent Effect” value turned out to be 116.9%. Take `CN(Cc1ccccc1-n1cccn1)C[C@@H]1CCCN2CCCC[C@H]12`: the “Percent Effect” value is given as -7.431%. On to `CCC(=O)Nc1cccc(OCC(=O)N(C)Cc2cc(COC)[nH]n2)c1`, for which the “Percent Effect” value is listed as -13.78%. For the compound `CCc1ccc(CN2CCc3ncnc(N4CCOCC4)c3CC2)o1.O=C(O)C(F)(F)F`, the “Percent Effect” value is listed as 10.74%. As to `Cc1ccc(F)c(C(=O)NC2CCC(N3C(=O)CCC3=O)CC2)c1` (stereo not drawn), the “Percent Effect” value is given as -6.109%.

`COC(=O)c1cccc(NC(=O)CCn2nc(-c3cccs3)oc2=O)c1`: the “Percent Effect” value is -4.824%. Regarding `Cc1ccc(NC2CCN(C(=O)COc3ccccc3)CC2)nn1`, the “Percent Effect” value worked out at 80.33%. Next, `CCC[C@H]1CN(S(=O)(=O)c2ccc(-c3c(C)noc3C)s2)C[C@@H]1N`: -6.038%. For `Cc1ccc(N2CCc3c(CN(C)Cc4ccco4)cncc3C2)nn1.Cl.Cl`, the “Percent Effect” value was found to be 99%. Take `CCn1cc(S(=O)(=O)NC2CCCN(CC3CCCCC3)C2)cn1` (stereo not drawn): the “Percent Effect” value amounted to 19.95%. Next, `Cc1nnc2n1CCN(C(=O)CN1C(=O)CSc3ccccc31)C2`: -16.29%; `O=C(NCCNS(=O)(=O)c1ccc2c(c1)CCC2)c1ccccc1`: 4.416%. For the compound `CCN(C)c1ccc(CNC(=O)CCn2cc(C)cn2)cc1F`, the “Percent Effect” value was -2.464%.

Turning to `CNc1cc2c(nn1)CCN(C(=O)c1coc(Br)c1)C2`, the “Percent Effect” value came out at 117.2%. As to `CC(C)NC(=O)CC(C)NC(=O)N(C)Cc1cc(Cl)cn1C` (stereo not drawn), the “Percent Effect” value was -3.888%. The value for `CCOCCC(=O)N(C)c1ccc(F)c(Cl)c1` was -4.782%; that for `Cc1noc([C@]23COC[C@H]2CN(S(=O)(=O)C2CC2)C3)n1` was 7.077%. For `COc1cccc(C(=O)N2CCN(Cc3nc(C(C)C)no3)CC2)c1`, the “Percent Effect” value was 117.9%. Next, `Cc1ccccc1S(=O)(=O)NC(=O)C1(c2cccc(Cl)c2)CC1`: 3.29%; `COCCN1CCO[C@H]2CCN(C(=O)c3cccs3)CC[C@@H]21.O=C(O)C(F)(F)F`: 9.308%; `c1ccc(-c2nc(CCNc3nnc(C4CCC4)o3)no2)cc1`: -25.81%.

`CCN(CC)[C@@H]1CN(Cc2ccc(C)o2)[C@@H]2CCCO[C@H]12`: the “Percent Effect” value was -8.708%. Next, `Clc1cnccc1N1CCC(OC2CCOCC2)CC1`: -17.26%. Turning to `CCc1n[nH]c(C2CN(C(=O)Cn3ccccc3=O)CCO2)n1` (stereo not drawn), the “Percent Effect” value is given as 10.71%.

For `Cc1cc2nc(CO[C@H]3CN(CC4CC4)C[C@H]3F)[nH]c2cc1C`, the “Percent Effect” value is on record as -2.135%. Turning to `COCc1cccc(C(=O)N2CCCC2)c1`, the “Percent Effect” value is -4.067%. For `c1cc(C2CCN(c3cncnc3)CC2)ccn1`, the “Percent Effect” value worked out at 107.5%. Consider `CCCn1nccc1-c1nccnc1CC1CCN(C(C)=O)C1` (stereo not drawn), for which the “Percent Effect” value is given as 94.67%. In the case of `COc1cc2cc3c(nc2cc1OC)OCCN(Cc1cccs1)C3`, the “Percent Effect” value is 120.6%. For `CCn1ncnc1C(C)NC(=O)Cc1cc2c(cc1Cl)OCCO2` (stereo not drawn), the “Percent Effect” value is 1.538%. In the case of `COCCN1CC2(CCCN(Cc3cc(=O)c(OC)co3)C2)CCC1=O` (stereo not drawn), the “Percent Effect” value was 3.181%. For the compound `Cc1nc2c(c(NCC(O)C(F)(F)F)n1)CCNCC2` (stereo not drawn), the “Percent Effect” value is -4.402%. Next, `Cc1nc(C)c(S(=O)(=O)NC(=O)c2ccsc2)s1`: 101.1%; `O=C(C1CCCC1)N1CC2(CCNC2)OCc2ccccc21` (stereo not drawn): 106%; `CN(C)C(=O)[C@H]1C[C@@H]2CN(S(=O)(=O)c3ccccc3)C[C@H]1O2`: 1.569%. Consider `Oc1ccccc1CN1C[C@H](O)C[C@H]1c1nc(Cc2ccccc2)no1`, for which the “Percent Effect” value is 2.62%. Next, `CN(Cc1cccs1)C(=O)CNC1CCc2ncnn2C1` (stereo not drawn): -0.9071%; `COc1ccccc1NC(=O)NCC(O)c1ccc(F)cc1F` (stereo not drawn): 114.6%; `Cc1csc(N2CCN(C(=O)CCNc3ncccn3)CC2)n1`: -3.8%. The value for `COCc1ccccc1C(=O)N1CCCC(n2nc(C)cc2C)C1` (stereo not drawn) was 4.248%. Consider `Cc1ccc(-c2nc(CNCCn3cccn3)cs2)o1`, for which the “Percent Effect” value is listed as -0.9463%. The value for `c1ccc2oc(CCCN3CCOC(Cn4cccn4)C3)nc2c1` (stereo not drawn) was -3.137%; that for `COCC1CC2(CCN(Cc3nccs3)CC2)CN1Cc1ccccn1.O=C(O)C(F)(F)F.O=C(O)C(F)(F)F.O=C(O)C(F)(F)F` (stereo not drawn) was 106.7%.

As to `Cn1ccc(NCc2cc3cc(F)ccc3o2)n1`, the “Percent Effect” value worked out at 107%. The value for `Cn1ccnc1C(O)c1ccccc1N1CCN(Cc2ccsc2)CC1` (stereo not drawn) was 129.7%. Take `CC(c1cncs1)N(C)Cc1ccc(CCC(C)(C)O)cc1` (stereo not drawn): the “Percent Effect” value is reported as -1.575%. Take `Cc1cc(C(=O)N2CCC3(C2)CN(c2cccnc2)C(=O)CN3C)[nH]n1.O=C(O)C(F)(F)F.O=C(O)C(F)(F)F` (stereo not drawn): the “Percent Effect” value was 112%. For the compound `COc1nc(C)ccc1CNC(=O)NC(C)(C)c1ncc(C)s1`, the “Percent Effect” value turned out to be 40.1%.

For `Nc1nccnc1C(=O)N1CCN(Cc2cccc3ccccc23)CC1`, the “Percent Effect” value is on record as -30.2%.

`CN(C)C(=O)Cc1ccc(NC(=O)NC2CCCCC2)cc1`: the “Percent Effect” value is on record as 10.45%. In the case of `CNCCNc1ccc(-c2nc(-c3cccc(OC)c3OC)no2)cn1`, the “Percent Effect” value stood at -9.505%. With `O=C(Cc1ccc2c(c1)CCO2)N1CCCC(n2cccn2)C1` (stereo not drawn), the “Percent Effect” value is recorded as -1.485%. The value for `COCCN(c1cc(C)nc2nc(C(F)(F)F)nn12)C1CCCC1` was -0.8248%; that for `Cc1ccc(S(C)(=O)=O)cc1C(=O)NS(=O)(=O)c1ccc(Cl)cc1` was -5.911%; that for `Cc1cc(C)n(CC2CCCN2C(=O)c2ccnc(N(C)C)c2)n1` (stereo not drawn) was 141.4%. In the case of `C/N=C1/c2cc3cc(OC)ccc3n2CCN1Cc1ccccc1.Cl`, the “Percent Effect” value came out at 86.74%. As to `CCn1ccnc1CN1CCN(CCOc2cccc(C#N)c2)CC1`, the “Percent Effect” value is -6.749%.

For `COC(=O)CC(NC(=O)CCn1cccn1)c1ccc(C)cc1` (stereo not drawn), the “Percent Effect” value is listed as -17.18%.
